Our source for the growth values is PubChem BioAssay (NCI).

Test systems include T-47D breast; BT-549 breast; MDA-MB-435 melanoma; SW-620 colon; MCF7 breast; HCT-116 colon; HCC-2998 colon; KM12 colon.
What all share (assay): NCI-60 one-dose screen, 48 h (100 = growth as untreated, 0 = no growth, -100 = all killed)
Details in all cases: 10 µM unless noted

The structures appear in SMILES notation. About 83,000 compounds went through this panel and 20% of them were active in at least one assay; those are over-represented in the sample as a whole.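 Treatment: one concentration, 48 hours, 96-well format. Scoring: percent growth, with anything below 10 considered active.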 Values without a mark were called inactive. Activity calls are given as the source filed them.

For `C=CCc1cc(OC)c(OC)c(OC)c1`, the growth in the assay on T-47D breast was 108%; in the assay on BT-549 breast it was 96.1%; in the assay on MDA-MB-435 melanoma, 108%; in the assay with SW-620 colon it was 91.8%; in the assay with MCF7 breast, 113%; with HCT-116 colon it was 99.1%. The figures for the growth with HCC-2998 colon and in the assay on KM12 colon were 100% and 88.7%, respectively.

With `OC1Cc2ccccc2C1`, the growth with T-47D breast is 102%; with BT-549 breast, 97.4%; in the assay on MDA-MB-435 melanoma, 102%; in the assay with SW-620 colon, 96.7%; in the assay with MCF7 breast, 86.2%; in the assay with HCT-116 colon, 97.9%. In addition, the growth in the assay with HCC-2998 colon is 94.8%; with KM12 colon, 98.5%.

With `O=C(CCCl)OCCOc1ccccc1`, the growth was 96% in the assay on T-47D breast; 116% in the assay with BT-549 breast; 110% with MDA-MB-435 melanoma; 107% in the assay with SW-620 colon; 92.1% with MCF7 breast; 118% in the assay with HCT-116 colon. Besides, the growth with HCC-2998 colon was 108%; with KM12 colon it was 102%.

Regarding `COC1OC(CO)C(OC)C(O)C1O` (centres undefined), the growth in the assay on T-47D breast was 112%; in the assay on BT-549 breast, 104%; in the assay on MDA-MB-435 melanoma, 109%; in the assay with SW-620 colon, 93.6%; with MCF7 breast, 98.9%; in the assay on HCT-116 colon it was 106%. Further, the growth was 107% with HCC-2998 colon and 99.6% in the assay on KM12 colon.

`Cc1cc2nc(C)c(C)nc2cc1C`: the growth was 99.5% in the assay with T-47D breast; 100% in the assay with BT-549 breast; 105% with MDA-MB-435 melanoma; 111% with SW-620 colon; 90.7% with MCF7 breast; 112% in the assay on HCT-116 colon. The growth in the assay with HCC-2998 colon was 110%; with KM12 colon, 108%.

`O=c1nc(Nc2cccc(Cl)c2)oc2cc(Cl)oc(=O)c12`: the growth with T-47D breast is 61.6%; in the assay with BT-549 breast, 91.2%; in the assay on MDA-MB-435 melanoma, 85.8%; with SW-620 colon, 74.1%; in the assay on MCF7 breast, 53.8%; in the assay with HCT-116 colon it was 55.1%. In addition, the growth in the assay with HCC-2998 colon is 96.2%; in the assay on KM12 colon, 81.7%.

`CCCCCCCCCc1ccc(OC(C)=O)cc1`: the growth in the assay with T-47D breast was 108%; with BT-549 breast, 112%; in the assay on MDA-MB-435 melanoma, 109%; with SW-620 colon, 102%; in the assay on MCF7 breast it was 102%; in the assay on HCT-116 colon it was 110%. For the same molecule, the results for the growth with HCC-2998 colon and with KM12 colon were 113% and 106%, respectively.

For the molecule `O=C(NCc1ccccc1)/C(=C/c1ccccc1)NC(=O)c1ccccc1`, the growth with T-47D breast is 110%; in the assay with BT-549 breast, 98.6%; with MDA-MB-435 melanoma, 113%; with SW-620 colon, 102%; with MCF7 breast it was 96.6%; in the assay on HCT-116 colon it was 107%. Further, the growth was 102% with HCC-2998 colon and 101% in the assay with KM12 colon.

For the molecule `O=C(O)C1CSC(c2ccccc2)N1` (centres undefined), the growth was 101% in the assay on T-47D breast; 104% in the assay on BT-549 breast; 108% with MDA-MB-435 melanoma; 95.2% with SW-620 colon; 91.5% in the assay on MCF7 breast; 101% in the assay on HCT-116 colon. The growth in the assay on HCC-2998 colon is 103%; in the assay with KM12 colon it was 101%.

`CN1CCN(C(=S)S)CC1`: the growth was 93% in the assay with T-47D breast; 108% in the assay with BT-549 breast; 109% in the assay with MDA-MB-435 melanoma; 114% in the assay on SW-620 colon; 99.3% in the assay on MCF7 breast; 107% with HCT-116 colon. In addition, the growth in the assay with HCC-2998 colon and with KM12 colon was 107% throughout.

For the molecule `S=CN1CCCCC1`, the growth was 103% in the assay on T-47D breast; 105% in the assay on BT-549 breast; 103% with MDA-MB-435 melanoma; 105% with SW-620 colon; 96.3% in the assay on MCF7 breast; 102% in the assay with HCT-116 colon. Also, the results for the growth with HCC-2998 colon and in the assay on KM12 colon were 103% and 98.8%, respectively.

As to `Clc1ncnc2nc[nH]c12`, the growth was 90.7% in the assay on T-47D breast; 101% in the assay on BT-549 breast; 106% with MDA-MB-435 melanoma; 103% in the assay on SW-620 colon; 94.9% with MCF7 breast; 102% with HCT-116 colon. Besides, the growth with HCC-2998 colon was 89.6%; in the assay with KM12 colon, 105%.

For the molecule `CCCC(=O)CC(=O)c1ccccc1`, the growth with T-47D breast is 96.1%; in the assay on BT-549 breast, 101%; in the assay with MDA-MB-435 melanoma it was 110%; with SW-620 colon, 105%; with MCF7 breast it was 97.2%; with HCT-116 colon, 94.8%. In addition, the growth with HCC-2998 colon was 99.1%; with KM12 colon, 102%.

Regarding `CN(C)c1ccc2nc3ccc(=[N+](C)C)cc-3oc2c1`, the growth is 14.4% with T-47D breast; 63.2% with BT-549 breast; 55.1% in the assay with MDA-MB-435 melanoma; 9.01% (active) with SW-620 colon; -30.4% (active) in the assay on MCF7 breast; 6.48% (active) in the assay on HCT-116 colon. The growth in the assay with HCC-2998 colon is 43.3%; in the assay with KM12 colon, 35.1%.

For `CC(=O)O[C@H]1CC[C@]2(C)C3=C(C(=O)C[C@H]2C1(C)C)[C@]1(C)CC[C@H]([C@H](C)CCC(=O)O)[C@@]1(C)CC3=O`, the growth in the assay with T-47D breast was 91.5%; with BT-549 breast, 93.9%; in the assay on MDA-MB-435 melanoma, 98.7%; with SW-620 colon, 85.5%; in the assay with MCF7 breast, 89.6%; with HCT-116 colon, 99.2%. For the same molecule, the growth in the assay on HCC-2998 colon was 102%; in the assay on KM12 colon, 106%.

Consider `Cc1cc(Cl)cc(Cc2cc(Cl)cc(C)c2O)c1O`, for which the growth in the assay on T-47D breast is 14%; in the assay with BT-549 breast, 1.21% (active); with MDA-MB-435 melanoma it was -10.5% (active); in the assay with SW-620 colon, 14%; with MCF7 breast it was 22.4%; in the assay on HCT-116 colon, 8.46% (active). In addition, the growth in the assay with HCC-2998 colon was 13.1%; in the assay with KM12 colon, -5.92% (active).

`COC(=O)C1(CC(C)=O)NC(=S)NC(=O)C1C#N` (centres undefined): the growth is 108% in the assay on T-47D breast; 108% in the assay with BT-549 breast; 114% in the assay on MDA-MB-435 melanoma; 102% in the assay on SW-620 colon; 97.5% with MCF7 breast; 106% in the assay with HCT-116 colon. Moreover, the growth in the assay on HCC-2998 colon was 109%; with KM12 colon it was 106%.

As to `N#C/C(=C\c1ccc2c(c1)OCO2)c1ccccc1`, the growth with T-47D breast is 61.4%; in the assay with BT-549 breast, 65.2%; in the assay with MDA-MB-435 melanoma it was -1.53% (active); in the assay on SW-620 colon, 41.4%; in the assay on MCF7 breast it was 53%; in the assay with HCT-116 colon it was 53.3%. Also, the growth with HCC-2998 colon is 76.4%; with KM12 colon it was 42.8%.
